Measurements published in the supplement of paper PMC6555819.

How the values were obtained:
Assay in all cases: PBM binding z-score (relative to random genomic background probes); higher = stronger binding; sequences stand for … in GC…GCGATTGACAGCGTAGAATGAAGG
[1] = test system: RARb homodimer (NR concentration 270 nM)
Summary of the method: (§1)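 Regression normalization was applied to scanned fluorescence from custom Agilent 4×180K protein-binding microarrays. Before scanning, arrays were incubated 1 h with ligand-free nuclear receptor dimers, and binding was detected with antibodies against each partner (one per run). Binding z-scores use the random background probes as reference.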

[2] = test system: RARg:RXRa (NR concentration 270 nM, RXRa partner concentration 90 nM)
Summary of the method: as §1

[3] = test system: RARg homodimer (NR concentration 270 nM)
Summary of the method: as §1

[4] = test system: RXRa DBDmut IVT, anti-RXR (DBD mutation: RXRa K156A/R161A, NR concentration 90 nM)
Summary of the method: as §1

[5] = test system: RXRa homodimer (NR concentration 180 nM)
Summary of the method: as §1

[6] = test system: THRa:RXRa (NR concentration 90 nM, RXRa partner concentration 90 nM)
Summary of the method: as §1

[7] = test system: THRa homodimer (NR concentration 90 nM)
Summary of the method: as §1

[8] = test system: VDR homodimer (NR concentration 270 nM)
Summary of the method: as §1

Sequence | PBM binding z-score [1] | PBM binding z-score [2] | PBM binding z-score [3] | PBM binding z-score [4] | PBM binding z-score [5] | PBM binding z-score [6] | PBM binding z-score [7] | PBM binding z-score [8]
GGAACGAGGCCAAAGTTGATAGCATCTGTCGACG | 0.373 | 0.787 | 0.688 | 0.917 | 0.814 | 0.667 | -0.899 | -0.181
ACTATTAGTTGAGAAGAGGGCAACCGATAGGTTG | 1.43 | 0.92 | 0.968 | 0.286 | 0.599 | 1.37 | -0.313 | 0.263
GCGACTGGGGCATCAGCAGGTTACCAAAACTTAA | 1.16 | 0.879 | 0.0539 | -0.286 | 0.238 | 1.19 | 0.0193 | -0.326
ACTAGCAGGCCAAGGGTTACTCAAGATTAGTCCG | 0.787 | 0.885 | 0.852 | -0.129 | 1.08 | 0.78 | -0.538 | -0.236
ACAGACAGGTGAGTGAAGGTAACTCGGCTGGACG | 0.0831 | 0.0852 | 0.044 | -0.351 | 0.256 | 1.38 | -0.708 | -0.648
CAAACTAGCTCAAAGGTCAAAGTCGAGCCAACCA | 4.79 | 6.22 | 5.63 | 1.66 | 7.07 | 3.53 | 0.75 | 2.62
ACTTACGGGTCAACGAGGTTACAGCACGCGTATA | 3.89 | 6.06 | 5.3 | 2.37 | 6.55 | 4.46 | 1.51 | 3.71
CCAGACAGGTGAAAAGGTAACTCAGCCTCGATTA | 1.49 | 1.96 | 0.973 | 0.272 | 1.52 | 0.971 | 0.514 | -0.0428
CCGACTGGGTCATAAGGTTACCATAAGCCAGCCC | 3.46 | 4.62 | 3.25 | 0.935 | 3.8 | 3.13 | 1.94 | 0.993
CCAGACAGGTGAGAAGGTAACTCACCCTCGATTA | 0.972 | 0.89 | 0.67 | 0.134 | 0.806 | 0.55 | 0.193 | -0.0144
CCTTACGGGTCAAGGTTATAGCGCGGGTGGTACG | 3.48 | 4.83 | 4.46 | 1.19 | 5.01 | 2.96 | 0.728 | 1.52
GCAGACAGGTGAAACGCAGGCAACTCAGGGTGGC | -0.0684 | 0.39 | 0.237 | -0.513 | 0.435 | 0.404 | -0.656 | -0.588
CCTACTGGACCATTCAGAGGTCATTGATCATATG | 4.13 | 3.53 | 2.94 | 1.51 | 3.99 | 3.04 | 2.32 | 4
TGAATGAGGTTAAAGATCCGGGAACGTGGCGTCG | 0.578 | 1.5 | 1.05 | 1.22 | 2.61 | 2.12 | 0.411 | 0.437
AGAACGAGCGCACGCTGAGTTGATAGCAGAGTAG | -1.25 | -0.476 | -0.51 | -0.346 | -0.489 | -0.752 | -1.21 | -0.599
CCTGCAAGGTCAATGGTCAGCTAAAGCAGCTCGC | 3.65 | 5.83 | 5.9 | 3.75 | 5.35 | 3.77 | 1.8 | 2.45
ATCGCTAGGTAACAAGTTCAGTGAAAGAGAGGAC | 1.42 | 1.07 | 0.968 | 0.533 | 0.504 | 1.08 | 0.174 | 2.02
GCGACTGGGGCAACAGCAGGTTACCATAACTTAA | 0.882 | 0.815 | 0.776 | -0.15 | 0.454 | 1.67 | -0.275 | -0.281
GCGACTGGGGCATCAGCAGGTTAGCATAACTTAA | 0.258 | 0.506 | 0.0514 | -0.821 | 0.0592 | 0.204 | -0.74 | -0.612
TAAGACAGGTGAAGGTAACTCAGGTACGCAGTCG | 0.812 | 0.869 | 0.994 | -0.391 | 0.793 | 1.48 | 0.449 | 0.487
GCTGCTAGGTCAACTGATGGTCAGCTGAAGCTCG | 3.56 | 5.1 | 5.51 | 1.55 | 2.82 | 3.12 | 1.05 | -0.0434
CCTTACGGGTCACTCCAGGCTATAGCATCGGAGT | 2.51 | 4.03 | 4.09 | 0.95 | 4.01 | 4.23 | -0.482 | 0.841
CAAACTAGGTTAAAGGTCAAAGTCGAGCCAACCA | 4.47 | 7.04 | 5.43 | 2.13 | 8.81 | 3.85 | 0.829 | 2.96
TGAATGAGGTTATAAGATCAGGGATCGTTGCAAA | -0.0683 | 1.33 | 0.782 | 0.362 | 2.09 | 1.68 | 0.0696 | 0.406
ATATGTAGGTTAAGGGTAATTCAGGTTGGTTCGC | 1.56 | 1.13 | 1.08 | 0.754 | 1.64 | 2.43 | 1.45 | 1.89
CCTACTGGGCCATTCAGAGGTGATTGATCATATG | 0.207 | 0.611 | 0.223 | -0.252 | 0.178 | 0.505 | -0.356 | -0.44
CCTATTGGGCCAAAGGTCATTGATTCCAATGCTC | 4.43 | 5.85 | 4.73 | 1.62 | 6.7 | 3.29 | 0.647 | 2.85
GCTCCTAGGTCAACTGATGGTCAGCTAAAGCTCG | 3.8 | 5.76 | 5.88 | 2.02 | 3.77 | 3.15 | 1.7 | 0.601
CCTATTAGATGACCATAAGGGCAACCGAAGCTCG | 1.98 | 1.02 | 1.2 | 0.541 | 0.88 | 1.69 | 1.19 | 0.819
